Data on 40 molecules can be found in PubChem BioAssay (NCATS).

Where “and” joins values, the source holds several entries; their conditions need not be identical. Equal values may be shown once. Inconclusive results are not listed. Calls of active or inactive are those of the source. Calls come from the whole dose curve; as a rule, active = well fitted inhibition curve with a large enough effect in the repeat runs; inconclusive = weak or mixed curves; inactive = flat fitted curve, though single readings scatter.
% is set by controls: 0 for no effect and ±100 for the full control effect; potency is the fitted concentration of half-maximal effect.

Cytochrome P450 2D6 (Homo sapiens), sequence (P10635 whole entry, looked up): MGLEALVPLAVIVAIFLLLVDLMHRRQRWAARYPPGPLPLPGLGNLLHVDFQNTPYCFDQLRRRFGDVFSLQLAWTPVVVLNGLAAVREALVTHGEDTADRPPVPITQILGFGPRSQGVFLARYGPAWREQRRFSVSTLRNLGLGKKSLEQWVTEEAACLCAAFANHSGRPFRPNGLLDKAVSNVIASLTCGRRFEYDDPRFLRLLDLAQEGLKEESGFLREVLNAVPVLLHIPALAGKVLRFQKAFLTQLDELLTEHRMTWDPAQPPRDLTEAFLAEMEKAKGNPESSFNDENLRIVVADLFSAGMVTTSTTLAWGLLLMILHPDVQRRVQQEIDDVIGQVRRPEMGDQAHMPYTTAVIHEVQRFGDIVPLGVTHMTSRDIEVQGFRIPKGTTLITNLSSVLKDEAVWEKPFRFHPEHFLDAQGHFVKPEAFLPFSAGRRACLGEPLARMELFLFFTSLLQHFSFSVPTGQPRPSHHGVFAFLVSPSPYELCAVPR

The experiment addresses Cytochrome P450 2D6 (Homo sapiens) (UniProt P10635). The experiment in a line: Cytochrome P450 family 2 subfamily D member 6 (CYP2D6) small molecule antagonists: luciferase biochemical (cell-free) qHTS assay (AID 1645840). Note: nearly all actives have a fitted effect of over 55% in size. The conditions noted are these: P450-Glo CYP2D6 enzyme, luciferin luminescence, 1 h; series mostly up to 57.4 µM; activity change, negative = inhibition: at the top concentration. The protocol:
National Center for Advancing Translational Sciences [NCATS] Assay Overview: Cytochrome P450 (CYP) enzymes are membrane-bound hemeproteins that play a key role in metabolism of drugs and xenobiotics. Assaying the effect of chemicals on CYP isozymes is useful to minimize the adverse drug reactions and toxicities in drug development process. Chemical compounds were tested for their effect on CYP enzyme activities by using P450-Glo (TM) screening systems (Promega Corporation, Madison, WI). These systems provide a luminescent method containing proluciferin substrates and are converted to luciferin products by CYP isozymes. The luciferin products formed are detected with a luciferin detection reagent, and the amount of light produced is proportional to CYP activity. P450-Glo (TM) CYP2D6 screening system (Catalog. No. V9890) was used to detect the compounds that interfere in CYP2D6 activity.
Assay Protocol Summary: Two ul of enzyme-substrate mix was dispensed into medium binding white/solid 1536-well plates (Greiner Bio-One North America Inc., Monroe, NC) using a Flying Reagent Dispenser (FRD, Aurora Discovery, San Diego, CA). […] The assay plates were incubated at room temperature for 10 min. Then 2 ul of NADPH regeneration solution was added to each well of the assay plates using an FRD and incubated at room temperature for 1 h. The reaction was stopped by adding 4 ul of detection reagent using an FRD and after 20 min incubation at room temperature, the luminescence signal was measured using a ViewLux plate reader (Perkin Elmer, Shelton, CT). Data were expressed as relative luminescence units.
Take `Clc1ccc2c(c1)C(N1CCNCC1)=Nc1ccccc1O2`: the Potency was 4.36 µM (active).
In the case of `Cc1cc(C(C)(C)C)cc(C)c1CC1=NCCN1`, the Potency was 4.36 µM (active).
As to `CC[C@@]1(O)C(=O)OCc2c1cc1n(c2=O)Cc2cc3c(CN(C)C)c(O)ccc3nc2-1`, the “activity change, negative = inhibition” value is 4.64% (inactive).
On the same count and under the same terms, the result for `C[C@H]1c2cccc(O)c2C(O)=C2C(=O)[C@]3(O)C(O)=C(C(N)=O)C(=O)[C@@H](N(C)C)[C@@H]3[C@@H](O)[C@@H]21` reads -23.2% (inactive).
`COc1ccccc1N1CCN(CC(O)COc2cccc3ccccc23)CC1` (stereo not given): the Potency is 0.436 µM (active).
Consider `CC1(CN2CCC(n3c(=O)[nH]c4ccccc43)CC2)OCc2ccccc2-n2cccc21` (stereo not given), for which the Potency was 1.38 µM (active).
For the molecule `Nc1nc2c(ncn2COC(CO)CO)c(=O)[nH]1`, the “activity change, negative = inhibition” value was 5.85% (inactive).
`CN(C)CCC=C1c2ccccc2C=Cc2ccccc21`: the Potency is 3.89 µM (active) and 8.49 µM (active).
On the same count and under the same terms, under `Clc1ccccc1C(c1ccccc1)(c1ccccc1)n1ccnc1` stands 9.77 µM (active).
As for `CC12CC3CC(C)(C1)CC(N)(C3)C2`, the “activity change, negative = inhibition” value was -11.5% (inactive).
In the case of `CCC1(C)CC(=O)NC1=O` (stereo not given), the “activity change, negative = inhibition” value is -9.78% (inactive).
For `Cn1ccc2cc3c(cc21)CCN3C(=O)Nc1cccnc1`, the “activity change, negative = inhibition” value is 0.211% [at 23.9 µM] (inactive).
Regarding `CC(C)(Oc1ccc(C2CC2(Cl)Cl)cc1)C(=O)O` (stereo not given), the Potency entry is “inactive”.
As for `O=c1[nH]cc(F)c(=O)[nH]1`, the “activity change, negative = inhibition” value is 8.87% (inactive).
On the same count and under the same terms, the result for `COc1cc2nc(N3CCN(C(=O)c4ccco4)CC3)nc(N)c2cc1OC` reads -4.23% [at 23.9 µM] (inactive).
For the molecule `COc1ccccc1OCCNCC(O)COc1cccc2[nH]c3ccccc3c12` (stereo not given), the Potency is 1.95 µM (active).
In the case of `CN1C(C(=O)Nc2ccccn2)=C(O)c2ccccc2S1(=O)=O`, the Potency entry was “inactive”.
`COc1ccc2[nH]cc(CCNC(C)=O)c2c1`: the “activity change, negative = inhibition” value was -15.1% (inactive).
With `Nc1c2c(nc3ccccc13)CCCC2`, the Potency was 9.77 µM (active).
For the molecule `CC1COc2c(N3CCN(C)CC3)c(F)cc3c(=O)c(C(=O)O)cn1c23` (stereo not given), the “activity change, negative = inhibition” value is -1.61% (inactive).
As for `CC(C)Cc1ccc(C(C)C(=O)O)cc1` (stereo not given), the “activity change, negative = inhibition” value is 2.98% (inactive).
Turning to `Nc1ccn([C@H]2CC[C@@H](CO)O2)c(=O)n1`, the “activity change, negative = inhibition” value is 16.1% (inactive).
Still for that read-out and setting: the result for `NC(=O)OCC(COC(N)=O)c1ccccc1` reads -0.946% (inactive).
Turning to `OCCN(CCO)c1nc(N2CCCCC2)c2nc(N(CCO)CCO)nc(N3CCCCC3)c2n1`, the Potency was 4.9 µM (active).
Still for that read-out and setting: the result for `O=C(Nc1ccc([N+](=O)[O-])cc1Cl)c1cc(Cl)ccc1O` reads 13.5 µM (active).
For `COc1ccc(CCN(C)CCCC(C#N)(c2ccc(OC)c(OC)c2)C(C)C)cc1OC` (stereo not given), the Potency result is “inactive”.
As for `COc1cc2nc(N3CCN(C(=O)C4COc5ccccc5O4)CC3)nc(N)c2cc1OC` (stereo not given), the “activity change, negative = inhibition” value was -23.4% (inactive).
Still for that read-out and setting: the result for `CC(=O)OCC(CCn1cnc2cnc(N)nc21)COC(C)=O` reads 4.66% (inactive).
For `Cc1ccc(-c2cc(C(F)(F)F)nn2-c2ccc(S(N)(=O)=O)cc2)cc1`, the Potency was 13.8 µM (active).
For the molecule `CCOC(=O)Nc1ccc(NCc2ccc(F)cc2)nc1N`, the Potency was 3.09 µM (active).
As for `CC[N+](CC)(CC)CCOc1cccc(OCC[N+](CC)(CC)CC)c1OCC[N+](CC)(CC)CC`, the “activity change, negative = inhibition” value is -2.6% (inactive).
As for `CS(=O)(=O)Nc1ccc([N+](=O)[O-])cc1Oc1ccccc1`, the “activity change, negative = inhibition” value was -16.3% (inactive).
Consider `Cc1cn([C@H]2C[C@H](N=[N+]=[N-])[C@@H](CO)O2)c(=O)[nH]c1=O`, for which the “activity change, negative = inhibition” value is 0.711% (inactive).
`COc1ccc(C2CNC(=O)C2)cc1OC1CCCC1` (stereo not given): the “activity change, negative = inhibition” value is -11.6% (inactive).
With `CC1(C)O[C@H]2CC(=O)OC[C@]23[C@H]2CC[C@@]4(C)[C@H](c5ccoc5)OC(=O)[C@H]5O[C@]54[C@]2(C)C(=O)C[C@@H]13`, the “activity change, negative = inhibition” value is -0.351% (inactive).
For `COc1cc2c(c(OC)c1OC)-c1ccc(OC)c(=O)cc1[C@@H](NC(C)=O)CC2`, the “activity change, negative = inhibition” value was -4.45% (inactive).
Take `O=C1N(c2ccccc2)c2ccccc2C1(Cc1ccncc1)Cc1ccncc1`: the “activity change, negative = inhibition” value was -15.1% (inactive).
For the molecule `CN1CCC(=C2c3ccccc3C=Cc3ccccc32)CC1`, the Potency was 2.19 µM (active).
As for `NS(=O)(=O)c1cc2c(cc1Cl)NCNS2(=O)=O`, the “activity change, negative = inhibition” value was 3.54% (inactive).
Regarding `CC(COc1ccccc1)N(CCCl)Cc1ccccc1` (stereo not given), the Potency is 0.723 µM (active).
